Test results published in PubChem BioAssay (Tox21).
Results filed as inconclusive are left out. Activity calls are given as the source filed them. Unless noted, the call rests on the fitted dose curve; in most records, active means well fitted curve in the direction sought with a large enough effect in the repeat runs; inconclusive means weak or mixed curves; inactive means no such curve, though single readings can be large; an effect the other way counts as inactive or inconclusive.

Legend:
[1] = qHTS assay to identify small molecule antagonists of the retinoid-related orphan receptor gamma (ROR-gamma) signaling pathway - cell viability counter screen (AID 1159520); further: on the % scale 0 is the no-effect control and ±100 the full control effect; nearly all actives have a fitted effect of over 50% in size
Summary of the method: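 Tet-on ROR gamma CHO cells (1,000/well) were plated 4 hr, given compounds in DMSO for 2 hr at 37 C, then induced with 1 uM final doxycycline for 16 hr. Viability was read as ATP by CellTiter-Glo luminescence after 30 min.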

[2] = biological target: Nuclear receptor ROR-gamma (Homo sapiens) (UniProt P51449); test: qHTS assay to identify small molecule antagonists of the retinoid-related orphan receptor gamma (ROR-gamma) signaling pathway (AID 1159521;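 further: CHO cells with doxycycline inducible ROR-gamma driving an RORE luciferase reporter; top concentration of the series differs between compounds; on the % scale 0 is the no-effect control and ±100 the full control effect; nearly all actives have a fitted effect of over 50% in size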)
Summary of the method: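 Test compounds were applied to Tet-on RORγ CHO cells 2 h ahead of doxycycline hyclate (1 uM final). Luciferase reporter activity was quantified by luminescence after 16 h at 37 C and 5% CO2.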

[3] = qHTS assay to identify small molecule agonists of the AP-1 signaling pathway - cell viability counter screen (AID 1159525; calls by dose curve; further: nearly all actives have a fitted effect of over 55% in size)
Summary of the method: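 Each titration point was normalised to DMSO and tetra n-octyl ammonium bromide controls. The read was Cell Titer Glo luminescence after 30 min at RT, following 5 h compound exposure of ME-180 AP-1-bla cells at 37 °C.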

[4] = qHTS assay to identify small molecule agonists of the AP-1 signaling pathway (AID 1159526; calls by dose curve; further: on the % scale 0 is the no-effect control and ±100 the full control effect)
[5] = biological target: Retinoic acid receptor RXR-alpha (Homo sapiens) (UniProt P19793); test: qHTS assay to identify small molecule agonists of the RXR signaling pathway (AID 1159527; calls by dose curve; further: on the % scale 0 is the no-effect control and ±100 the full control effect; nearly all actives have a fitted effect of over 35% in size)
Summary of the method: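 Using 9-cis retinoic acid as the reference agonist, chemicals were tested in HEK 293T cells […] for 16 hr; substrate loading lasted 2 hr at room temperature.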

[6] = qHTS assay to identify small molecule agonists of the RXR signaling pathway - cell viability counter screen (AID 1159529); further: nearly all actives have a fitted effect of over 50% in size; further: potency means the concentration at half of the fitted maximal effect; on activity change, negative = cytotoxicity: series mostly up to about 77 µM; on the % scale 0 is the no-effect control and ±100 the full control effect
Summary of the method: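 Compounds dissolved in DMSO were pinned onto HEK 293T cells carrying a beta-lactamase reporter under RXR-alpha control and incubated 16 hr. Cytotoxicity was then quantified by CellTiter-Glo luminescence.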

[7] = qHTS assay to identify small molecule antagonists of the vitamin D receptor (VDR) signaling pathway - cell viability counter screen (AID 743225); further: on the % scale 0 is the no-effect control and ±100 the full control effect; nearly all actives have a fitted effect of over 50% in size
Summary of the method: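 Compounds were pinned onto VDR-bla HEK 293T cells together with 1-alpha,25-dihydroxyvitamin D3 at 3 nM final. After 16 h at 37C and 5% CO2 plus the reporter readout, cell viability was measured by CellTiter-Glo luminescence (30 min, room temperature).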

[8] = qHTS assay to identify small molecule agonists of the endoplasmic reticulum stress response signaling pathway - cell viability counter screen (AID 1159517; calls by dose curve; further: nearly all actives have a fitted effect of over 50% in size; further: potency means the concentration at half of the fitted maximal effect;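 on activity change, negative = cytotoxicity: HeLa cells carrying an ER stress response element beta-lactamase reporter; series mostly up to about 61 µM; on the % scale 0 is the no-effect control and ±100 the full control effect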)
Summary of the method: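 Cytotoxicity of test compounds toward ESRE-bla HeLa cells was assessed after 5 hr exposure. The luminescent CellTiter-Glo signal was measured 30 min after reagent addition.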

[9] = qHTS assay to identify small molecule antagonists of the retinoid acid receptor (RAR) signaling pathway - cell viability counter screen (AID 1159551); further: on the % scale 0 is the no-effect control and ±100 the full control effect; nearly all actives have a fitted effect of over 35% in size
Summary of the method: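 C3RL4 RARE-luciferase line; cpds + retinol 1 uM final, 6 h, 37 C/5% CO2; CellTiter-Glo ATP luminescence, 30 min RT.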

Sequence of Retinoic acid receptor RXR-alpha (Homo sapiens) (P19793 whole entry, looked up): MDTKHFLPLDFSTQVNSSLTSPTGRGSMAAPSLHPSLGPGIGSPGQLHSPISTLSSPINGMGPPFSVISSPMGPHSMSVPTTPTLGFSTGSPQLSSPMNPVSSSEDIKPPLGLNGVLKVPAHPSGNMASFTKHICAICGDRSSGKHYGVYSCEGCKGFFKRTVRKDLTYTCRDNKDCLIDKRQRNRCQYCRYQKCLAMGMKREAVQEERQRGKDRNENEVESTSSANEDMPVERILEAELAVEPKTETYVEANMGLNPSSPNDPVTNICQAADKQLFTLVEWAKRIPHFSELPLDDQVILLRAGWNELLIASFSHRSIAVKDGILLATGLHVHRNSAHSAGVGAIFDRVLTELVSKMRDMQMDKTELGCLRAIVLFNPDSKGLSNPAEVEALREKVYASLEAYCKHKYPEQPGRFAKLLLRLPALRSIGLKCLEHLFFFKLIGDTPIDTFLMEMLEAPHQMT

CC1CCCCC1
inactive: Potency [1] | Potency [2] | Potency [3] | Potency [4] | Potency [5] | Potency [6]

C#CC(O)CCC (configuration not stated)
inactive: Potency [1] | Potency [2] | Potency [3] | Potency [4] | Potency [5] | Potency [6]

CCCC(CC)CCCCCCCN (configuration not stated)
active: Potency [8] 39.9 µM
inactive: Potency [7] | Potency [3] | Potency [9]

CO[Si](CCC1CCC2OC2C1)(OC)OC (configuration not stated)
inactive: Potency [1] | Potency [2] | Potency [3] | Potency [4] | Potency [5] | Potency [6] | Potency [9]

CCOC(=O)CN
inactive: Potency [1] | Potency [2] | Potency [3] | Potency [4] | Potency [5]

CCCCCCCC(=O)OCC
inactive: Potency [1] | Potency [2] | Potency [3] | Potency [4] | Potency [5] | Potency [6]

CC(C)C(=O)OCc1ccccc1
inactive: Potency [1] | Potency [2] | Potency [3] | Potency [4] | Potency [5] | Potency [6]

CC(C)(C)c1cc(CCC(=O)NCCCCCCNC(=O)CCc2cc(C(C)(C)C)c(O)c(C(C)(C)C)c2)cc(C(C)(C)C)c1O
inactive: Potency [1] | Potency [2] | Potency [3] | Potency [4] | Potency [5] | Potency [6]

Cc1cnccn1
inactive: Potency [1] | Potency [2] | Potency [3] | Potency [4] | Potency [5] | Potency [6] | Potency [9]

C=CC(C)C#N (configuration not stated)
inactive: Potency [1] | Potency [2] | Potency [3] | Potency [4] | Potency [5] | Potency [6] | Potency [9]

OCCN1CN(CCO)CN(CCO)C1
inactive: Potency [1] | Potency [2] | Potency [3] | Potency [4] | Potency [5] | Potency [6]

CCN(CC)c1cccc(C)c1
inactive: Potency [1] | Potency [2] | Potency [3] | Potency [4] | Potency [5] | Potency [6] | Potency [9]

Brc1ccccn1
inactive: Potency [1] | Potency [2] | Potency [3] | Potency [4] | Potency [5]

Cc1cncc(C)c1
inactive: Potency [1] | Potency [2] | Potency [3] | Potency [4] | Potency [5]

COc1ccccc1OCCNCC(O)COc1cccc2[nH]c3ccccc3c12 (configuration not stated)
inactive: Potency [8] | Potency [9]
active: Potency [6] 19 µM

CC(=O)c1ccccc1N
inactive: Potency [1] | Potency [2] | Potency [3] | Potency [4] | Potency [5] | Potency [6] | Potency [9]

CN(C)CCN1CCOCC1
inactive: Potency [1] | Potency [2] | Potency [3] | Potency [4] | Potency [5] | Potency [6] | Potency [9]

CC(C)=CCCC(C)O (configuration not stated)
inactive: Potency [1] | Potency [2] | Potency [3] | Potency [4] | Potency [5] | Potency [6] | Potency [9]

CC1=CCC(=O)O1
inactive: Potency [1] | Potency [2] | Potency [3] | Potency [4] | Potency [5] | Potency [6] | Potency [9]

CC(C)=CC1CC(C)CCO1 (configuration not stated)
inactive: Potency [1] | Potency [2] | Potency [3] | Potency [4] | Potency [5] | Potency [6]

Clc1cc(Cl)c(-c2c(Cl)c(Cl)cc(Cl)c2Cl)cc1Cl
inactive: Potency [1] | Potency [2] | Potency [3] | Potency [4] | Potency [5] | Potency [6] | Potency [9]

CCCCCCCCC(C)=O
inactive: Potency [1] | Potency [2] | Potency [3] | Potency [4] | Potency [5]

CCc1c(C(=O)O)c(=O)cnn1-c1ccc(Cl)cc1
inactive: Potency [1] | Potency [2] | Potency [3] | Potency [4] | Potency [5] | Potency [6]

CCCCN(C)C
inactive: Potency [1] | Potency [2] | Potency [3] | Potency [4] | Potency [5] | Potency [6] | Potency [9]

Oc1cc2ccccc2cc1O
inactive: Potency [1] | Potency [2] | Potency [3] | Potency [4] | Potency [5] | Potency [6]

OCCCS
inactive: Potency [1] | Potency [2] | Potency [3] | Potency [4] | Potency [5] | Potency [6] | Potency [9]

CCc1cccc(CC)c1N(COC)C(=O)CS(=O)(=O)O
inactive: Potency [1] | Potency [2] | Potency [3] | Potency [4] | Potency [5] | Potency [6] | Potency [9]

CC1(C)COCN1
inactive: Potency [1] | Potency [2] | Potency [3] | Potency [4] | Potency [5] | Potency [6] | Potency [9]

CCC1CCCCC1
inactive: Potency [1] | Potency [2] | Potency [3] | Potency [4] | Potency [5] | Potency [6] | Potency [9]

CO[Si](CCCNCCNCCN)(OC)OC
inactive: Potency [1] | Potency [2] | Potency [3] | Potency [4] | Potency [5] | Potency [6] | Potency [9]

CC(C)=CCCC(C)CCOC(=O)C(C)C (configuration not stated)
inactive: Potency [1] | Potency [2] | Potency [3] | Potency [4] | Potency [5] | Potency [6] | Potency [9]

O=C=NCc1cccc(CN=C=O)c1
inactive: activity, negative = cytotoxicity [1] 5.39% [at 19 µM] | activity change, negative = inhibition [2] -2.4% [at 19 µM] | viability change, negative = cytotoxic [3] -10.1% [at 15.8 µM] | activation [4] -14% [at 15.8 µM] | activation [5] -0.945% [at 15.8 µM] | activity change, negative = cytotoxicity [6] -2.82% [at 15.8 µM] | activity change, negative = cytotoxicity [9] 2.07% [at 19 µM]

C/C=C/CO
inactive: Potency [1] | Potency [2] | Potency [3] | Potency [4] | Potency [5] | Potency [6] | Potency [9]

CN1CN(C)CN(C)C1
inactive: Potency [1] | Potency [2] | Potency [3] | Potency [4] | Potency [5] | Potency [6] | Potency [9]

Clc1nc2ccccc2s1
inactive: Potency [1] | Potency [2] | Potency [3] | Potency [4] | Potency [5] | Potency [6] | Potency [9]

CC[N+](CC)(CC)Cc1ccccc1
inactive: Potency [1] | Potency [2] | Potency [3] | Potency [4] | Potency [5] | Potency [6] | Potency [9]

OCCC(O)CO (configuration not stated)
inactive: Potency [1] | Potency [2] | Potency [3] | Potency [4] | Potency [5] | Potency [6] | Potency [9]

CCCCCCCC(OC)OC
inactive: Potency [1] | Potency [2] | Potency [3] | Potency [4] | Potency [5] | Potency [6] | Potency [9]

CCCC(=O)OCC(COC(=O)CCC)OC(=O)CCC
inactive: Potency [1] | Potency [2] | Potency [3] | Potency [4] | Potency [5] | Potency [6] | Potency [9]

O=c1cccc[nH]1
inactive: Potency [1] | Potency [2] | Potency [3] | Potency [4] | Potency [5] | Potency [6] | Potency [9]

CCCCCCCOC(=O)c1ccccc1C(=O)OCCCCCCC
inactive: Potency [1] | Potency [2] | Potency [3] | Potency [4] | Potency [5] | Potency [6] | Potency [9]

CCC(=O)CC(C)CC (configuration not stated)
inactive: activity, negative = cytotoxicity [1] 6.35% [at 0.349 µM] | activity change, negative = inhibition [2] 0.102% [at 0.35 µM] | viability change, negative = cytotoxic [3] 5.42% [at 0.29 µM] | activation [4] -5.51% [at 0.29 µM] | activation [5] 2.44% [at 0.29 µM] | activity change, negative = cytotoxicity [6] -1.51% [at 0.29 µM] | activity change, negative = cytotoxicity [9] 0.29% [at 0.349 µM]

CCOC(/C=C(\C)CCC=C(C)C)OCC
inactive: Potency [1] | Potency [2] | Potency [3] | Potency [4] | Potency [5] | Potency [6] | Potency [9]

C/C=C/C(=O)C1=C(C)CCCC1(C)C
inactive: Potency [1] | Potency [2] | Potency [3] | Potency [4] | Potency [5] | Potency [6] | Potency [9]

CCC(C)c1ccccc1 (configuration not stated)
inactive: Potency [1] | Potency [2] | Potency [3] | Potency [4] | Potency [5] | Potency [6] | Potency [9]

Cc1cc(C)c(C=O)c(C)c1
inactive: Potency [1] | Potency [2] | Potency [3] | Potency [4] | Potency [5] | Potency [6] | Potency [9]

C=C/C=C/C=C/CCCCC
inactive: activity, negative = cytotoxicity [1] -9.56% [at 19 µM] | activity change, negative = inhibition [2] -0.464% [at 19 µM] | viability change, negative = cytotoxic [3] 1.06% [at 15.8 µM] | activation [4] 2.42% [at 15.8 µM] | activation [5] -4.02% [at 15.8 µM] | activity change, negative = cytotoxicity [6] -9.45% [at 15.8 µM] | activity change, negative = cytotoxicity [9] -3.82% [at 19 µM]

CCOB(OCC)OCC
inactive: Potency [1] | Potency [2] | Potency [3] | Potency [4] | Potency [5] | Potency [6] | Potency [9]

Cc1cc(=O)[nH]c(=O)[nH]1
inactive: Potency [1] | Potency [2] | Potency [3] | Potency [4] | Potency [5] | Potency [6] | Potency [9]

CCCCCCCCCCCCCCCCCO
inactive: activity, negative = cytotoxicity [1] -0.0509% [at 19 µM] | activity change, negative = inhibition [2] -0.415% [at 19 µM] | viability change, negative = cytotoxic [3] -0.925% [at 15.8 µM] | activation [4] -5.53% [at 15.8 µM] | activation [5] 2.15% [at 15.8 µM] | activity change, negative = cytotoxicity [6] -0.179% [at 15.8 µM] | activity change, negative = cytotoxicity [9] 0.141% [at 19 µM]

COc1ccccc1C=O
inactive: Potency [1] | Potency [2] | Potency [3] | Potency [4] | Potency [5] | Potency [6] | Potency [9]

CC(=O)O[C@@H]1C[C@@H]2CC[C@@]1(C)C2(C)C
inactive: Potency [1] | Potency [2] | Potency [3] | Potency [4] | Potency [5] | Potency [6] | Potency [9]

O=S(O)O
inactive: activity, negative = cytotoxicity [1] 14% [at 19 µM] | activity change, negative = inhibition [2] 7.25% [at 19 µM] | viability change, negative = cytotoxic [3] 5.55% [at 15.8 µM] | activation [4] 2.22% [at 15.8 µM] | activation [5] -2.24% [at 15.8 µM] | activity change, negative = cytotoxicity [6] -0.924% [at 15.8 µM] | activity change, negative = cytotoxicity [9] -0.573% [at 19 µM]
